Assay results taken from PubChem BioAssay.
Calls of active or inactive are those of the source.

Test: growth of efflux-deficient E. coli DRC39 – strain DRC39, OD650, 24 h, E. coli filamentation inducers, primary screen (AID 1178);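 note: growth measured as culture turbidity by optical density at 650 nm; test concentration not given here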
Conditions: E. coli DRC39 acrAB, higher = more signal, called active from +8 up or from −8 down

z-score, inactive:
COCCOC(=O)N1C(=O)[C@@]2(c3cc(C#CC4=CCCCC4)ccc31)[C@H](c1ccccc1OCCO)N1[C@H](c3ccccc3)[C@H](c3ccccc3)OC(=O)[C@H]1[C@@H]2C(=O)Nc1nc2ccccc2s1 -0.736
CCCCC(=C=CC[C@@H](O)c1ccccc1OCCO)C[C@@H](O)COCc1ccccc1 0.666
Cc1ccc(S[C@]2(C(=O)NCC(F)(F)F)CC(=O)N(Cc3ccccc3)[C@@H]2c2ccc(CO)cc2I)cc1 0.531
O=C(NCC(F)(F)F)[C@@H]1c2ccccc2C(=O)N(Cc2cc(F)cc(C(F)(F)F)c2)[C@H]1c1ccc(CO)cc1 0.647
C=C(CCCC)/C(=C/C[C@@H](OC(=O)c1ccncc1)c1ccccc1OCCO)c1cnc2ccccc2c1 -0.334
[N-]=[N+]=Nc1ccccc1C[C@]1(C(=O)N2CCOCC2)N=C(c2ccc(OCCCO)cc2)O[C@H]1c1ccccc1 1.11
CCCNC(=O)[C@@H]1c2ccccc2C(=O)N(C(C)C)[C@H]1c1ccc(CO)cc1 0.313
O=C1O[C@H](c2ccccc2)[C@H](c2ccccc2)N2[C@H]1[C@@H](C(=O)Nc1nc3ccccc3s1)[C@]1(C(=O)Nc3ccc(C#CC4(O)CCCCCC4)cc31)[C@H]2c1ccccc1OCCO -0.295
O=C1OCC=C[C@H]2OC34C=CCN(Cn5nnc6ccccc65)C(=O)[C@H]3N(CCCO)C(=O)[C@@H]4[C@@H]12 (stereo not given in full) -1.4
COC(=O)[C@@]1(Cc2ccccc2)[C@H]2c3cc(C(=O)N(C)C)n(Cc4c(CO)[nH]cc(C)c4=O)c3C[C@H]2CN1C(=O)c1ccccc1 -0.198
COC(=O)[C@@]1(Cc2ccc(OC)cc2)[C@H]2c3cc(C(=O)N(C)C)n(Cc4ccc(Cl)c(C(F)(F)F)c4)c3C[C@H]2CN1C(=O)c1ccccc1 -0.505
C=CCNC(=O)[C@H]1[C@@H]2C(=O)O[C@@H](c3ccccc3)[C@@H](c3ccccc3)N2[C@@H](c2ccc(O)cc2)[C@]12C(=O)N(C(=O)OCCOC)c1ccccc12 -0.919
CCCCCCCCCCC(O)C1C=CC2C(=O)N(C)C(=O)C2N1NC(=O)OC(C)(C)C (stereo not given) -0.235
NC(N)=NCCCn1cc(CNC(=O)[C@@H](N)Cc2ccccc2)nn1 0.19
CCOC(=O)C1CCCCN1 (stereo not given) -0.33
